Assay results taken from article PMC4336329 (PLoS ONE, 2015).
About 2,200 (0.71%) of roughly 310,000 compounds showed an effect of 50% or more. The effect is printed as a negative number. The entries come from a sample that favours strong results as a whole.

target: human ether-à-go-go-related gene (hERG) potassium channel (human, UniProt Q12809); experiment: primary screen, population patch clamp on CHO cells stably expressing hERG; higher = less effect of the substance
Protocol: Briefly, Chinese hamster ovary (CHO) cells stably expressing the hERG channel were dislodged from tissue culture flasks and dispensed into PPC plates. […] During the recording, background leak currents were estimated by a 100 ms step to -80 mV from an initial holding potential of -70 mV and subtracted from the subsequent current measurement. The campaign was conducted in two phases using slight differences in recording protocol. In the first phase, the initial voltage pulse used a 100 ms step to -30 mV from a holding potential of -70 mV, a 2 s conditioning step to +25 mV, and a 2 s test step to -30 mV. During the second phase of the screen, the potential during the conditioning step was raised to +45 mV. In both phases of the campaign, a secondary voltage pulse was applied using the same parameters as the second phase initial pulse. The initial and secondary pulses were applied in the absence of compound, and upon application of 1 μM and 10 μM test concentrations. Small molecule effects on hERG current density were quantified by […].

Chain of human ether-à-go-go-related gene (hERG) potassium channel (Q12809 whole entry, looked up): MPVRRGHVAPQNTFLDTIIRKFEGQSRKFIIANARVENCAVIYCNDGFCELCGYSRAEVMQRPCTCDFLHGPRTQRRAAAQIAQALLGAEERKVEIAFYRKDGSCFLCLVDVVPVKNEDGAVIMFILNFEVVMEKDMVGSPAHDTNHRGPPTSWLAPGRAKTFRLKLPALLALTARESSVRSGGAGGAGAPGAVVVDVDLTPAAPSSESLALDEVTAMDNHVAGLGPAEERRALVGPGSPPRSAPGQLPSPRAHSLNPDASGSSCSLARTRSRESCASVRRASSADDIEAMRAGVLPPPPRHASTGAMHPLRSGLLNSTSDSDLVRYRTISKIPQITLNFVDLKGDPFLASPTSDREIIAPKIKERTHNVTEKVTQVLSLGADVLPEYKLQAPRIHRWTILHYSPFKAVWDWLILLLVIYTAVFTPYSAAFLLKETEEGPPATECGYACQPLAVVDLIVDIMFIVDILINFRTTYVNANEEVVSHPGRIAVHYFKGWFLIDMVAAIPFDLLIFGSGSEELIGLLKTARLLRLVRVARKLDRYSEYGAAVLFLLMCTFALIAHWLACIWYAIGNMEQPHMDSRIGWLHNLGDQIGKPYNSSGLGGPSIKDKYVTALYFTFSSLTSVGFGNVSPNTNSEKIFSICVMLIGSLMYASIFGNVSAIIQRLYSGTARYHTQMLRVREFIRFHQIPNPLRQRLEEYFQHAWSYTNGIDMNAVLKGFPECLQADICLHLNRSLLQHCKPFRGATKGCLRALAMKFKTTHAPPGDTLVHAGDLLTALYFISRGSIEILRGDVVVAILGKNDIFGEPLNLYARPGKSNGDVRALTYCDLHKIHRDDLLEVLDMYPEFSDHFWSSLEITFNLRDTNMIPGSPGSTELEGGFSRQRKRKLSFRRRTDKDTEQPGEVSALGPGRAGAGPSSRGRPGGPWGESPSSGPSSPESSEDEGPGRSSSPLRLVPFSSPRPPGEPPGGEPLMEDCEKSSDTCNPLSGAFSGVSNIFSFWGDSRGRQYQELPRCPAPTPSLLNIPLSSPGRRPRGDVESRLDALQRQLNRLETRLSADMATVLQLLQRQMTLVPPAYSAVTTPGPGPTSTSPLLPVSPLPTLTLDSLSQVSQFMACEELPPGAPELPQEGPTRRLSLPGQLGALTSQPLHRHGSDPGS

Row | SMILES | hERG current change (%, negative = inhibition) at 1uM
1 | COc1ccc(CNC(=O)C2(CC3CC(c4ccccc4)=NO3)CCN(C(=O)C3(C)CC3)CC2)cc1 (centres unmarked) | -37.1%
2 | O=c1c(Cl)c(NCc2ccco2)cnn1C12CC3CC(CC(C3)C1)C2 | 4.54%
3 | O=C(NCCc1ccccc1)/C(=C\c1cccc([N+](=O)[O-])c1)NC(=O)c1ccco1 | -50.6%
4 | COc1cc2c(cc1OC)C(C)N(CCc1ccc(Cl)cc1)CC2.O=C(O)/C=C\C(=O)O (centres unmarked) | -39.9%
5 | COc1c(C)cc(S(=O)(=O)NCc2ccccn2)c(C)c1C | 9.43%
6 | Cn1c(-c2ccccc2)cnc1NCc1ccc(-c2ccccc2)cc1.O=C(O)C(=O)O | 11%
7 | Cc1ccc(Cl)c2sc(N3CCN(C(=O)c4ccco4)CC3)nc12 | -0.903%
8 | CN(CC1CCN(CCc2cccc(C(F)(F)F)c2)CC1)C(=O)c1ccc(F)cc1 | -60%
9 | CCOC(=O)c1[nH]c2ccc(OC)cc2c1NC(=O)CCN1CCCC(C)C1 (centres unmarked) | -3.69%
10 | CS(=O)(=O)n1nc(NCc2cccs2)nc1NCc1cccs1 | 10.5%
11 | Cc1ccc(/C=C(\NC(=O)c2ccccc2)C(=O)NCCN2CCOCC2)o1 | 1.36%
12 | OCCC1CN(Cc2cc(F)ccc2-n2cccn2)CCN1Cc1ccc(F)cc1 (centres unmarked) | -36.9%
13 | CCS(=O)(=O)N1CCN(Cc2ccc([N+](=O)[O-])cc2)CC1.O=C(O)C(=O)O | 9.38%
14 | O=C(NCc1ccco1)c1cccc(NS(=O)(=O)c2ccccc2F)c1 | 6.58%
15 | CC(C)(C)SCCNC(=O)c1ccc(Cl)c([N+](=O)[O-])c1 | 8.24%
16 | O=C(NC1CCCCC1)C(c1ccncc1)N(C(=O)Cn1nnc(-c2cccs2)n1)C1CCCC1 (centres unmarked) | -4.68%
17 | Cc1cc2nc3ccc(N(C)C)cc3nc2cc1N | 13.3%
18 | CCC(=O)Nc1ccc(NC(=O)c2cc3ccccc3o2)cc1 | -5.21%
19 | Cc1oc(-c2ccc(Cl)cc2)nc1CN1CCCC(C(=O)N2CCN(C(=O)c3ccco3)CC2)C1 (centres unmarked) | -75.1%
20 | O=C(CN1CCN(Cc2ccccc2)CC1)Nc1ccc(Br)cc1 | -48.3%

Row | SMILES | hERG current change (%, negative = inhibition) at 1uM
21 | Cc1cc(N2CCN(Cc3nc(-c4ccc(Cl)cc4)oc3C)CC2)cc(C)n1 | -57.8%
22 | O=C(Cn1nnc2ccccc21)N1CCCCC1 | 2.74%
23 | Cc1nc2nc(C)c(CCC(=O)N3CCc4ccccc43)c(C)n2n1 | -36.3%
24 | COc1ccc(C2CC(c3cccc(OC)c3OC)n3nnnc3N2)cc1 (centres unmarked) | -4.26%
25 | Cc1nc2sccn2c(=O)c1S(=O)(=O)NCc1ccccc1 | 9.92%
26 | Clc1ccc2c(N3CCCC3)ccnc2c1 | -25.9%
27 | COc1ccc(C(=O)N2CCN(c3ccccc3Cl)CC2)cc1S(=O)(=O)NC1CC1 | 7.63%
28 | O=C(NCCN1C(=O)C2C3C=CC(C3)C2C1=O)Nc1ccccn1 (centres unmarked) | 5.7%
29 | Cc1ccc(C(=O)N/C(=C\c2ccc(-c3ccccc3[N+](=O)[O-])o2)C(=O)NCCCN2CCOCC2)cc1 | -11.2%
30 | COc1ccccc1OCC(=O)Nc1ccccc1C(=O)NC1CC1 | 1.98%
31 | Cc1ccc(-n2nnnc2SCC(=O)NCC2(N3CCCCC3)CCCCC2)c(C)c1 | -201%
32 | CN(C)CCN(Cc1ccc(Cl)cc1)c1ccccn1.Cl | -57.1%
33 | CCN(CC)C(=O)CSc1nc2c(sc(=S)n2-c2ccccc2)c(=O)n1Cc1ccco1 | -86.3%
34 | Cc1cccc(N(CC(O)CN(C)C)S(=O)(=O)c2ccccc2)c1.Cl (centres unmarked) | -50.1%
35 | CCN(CC(=O)Nc1c(F)cccc1F)C(=O)CSC(=S)N1CCCC1 | 6.34%
36 | Cc1ccc(CN2CCN(Cc3ccccc3)C(CCO)C2)s1 (centres unmarked) | -26.7%
37 | CCOc1ccc(CN2CCC(n3nccc3NC(=O)CCCc3ccccc3)CC2)cc1 | -88.8%
38 | O=C(c1ccco1)N1CCN(c2ccc(Cl)cc2)CC1 | -5.03%
39 | O=C(NCCN1CCN(Cc2ccccc2)CC1)c1ccc(CS(=O)(=O)c2ccc(Br)cc2)o1 | -50.5%
40 | Cc1oc(-c2ccc(Cl)cc2)nc1CN1CCCN(C(=O)c2ccco2)CC1 | -57.4%

Row | SMILES | hERG current change (%, negative = inhibition) at 1uM
41 | O=C(CC1SC(=Nc2ccc(OC(F)F)cc2)N(CCN2CCOCC2)C1=O)Nc1ccc(F)cc1F (centres unmarked) | -80.4%
42 | COc1cc([N+](=O)[O-])ccc1NC(=S)NCc1ccccn1 | 8.38%
43 | CC(CNC(=O)c1ccc(N)cc1)NC(=O)c1ccc(N)cc1 (centres unmarked) | 12%
44 | O=C(Nc1nc(-c2ccccn2)cs1)c1ccc(F)c(S(=O)(=O)N2CCOCC2)c1 | 5.44%
45 | COc1ccc(O)c(C(=O)c2cc(C#N)c(=O)n(Cc3ccccc3)c2)c1 | 8.35%
46 | CCCn1c(SCC(=O)N2CCN(c3ccccc3)CC2)nc2ccccc2c1=O | -4.8%
47 | Cc1cc2oc(=O)cc(CN3CCN(Cc4ccccc4)CC3)c2cc1Cl | 0.748%
48 | CSCc1nnc2n1-c1ccc(Cl)cc1C(c1ccccc1)=NC2 | 4.89%
49 | Brc1ccccc1OCCCCN1CCCCC1 | -1.28%
50 | COc1ccc(NC(=O)CS(=O)(=O)c2ccc(F)cc2)cc1 | 10.6%
51 | Cn1c(SCC(=O)NCCN2C(=O)CSC2=O)nc2ccccc2c1=O | 7.27%
52 | COc1cc(OC)cc(C(=O)N2CCN(C3CCCCC3)CC2)c1.O=C(O)C(=O)O | -2.01%
53 | Cc1ccc(C(=O)N/C(=C/c2ccc(Cl)cc2)C(=O)N2CCOCC2)cc1 | -9.41%
54 | Cc1sc2ncnc(N3CCC(C(=O)N(C)CC(=O)Nc4ccccc4Cl)CC3)c2c1C | -30%
55 | CCCCCCn1cc(C(=O)O)c(=O)c2ccccc21 | -84.4%
56 | CCn1cc(/C=C/C(=O)Nc2c(C)nn(Cc3ccccc3)c2C)cn1 | 6.45%
57 | CCN(CC)CCNc1ncnc2c1[nH]c1ccc(OC)cc12 | -42.6%
58 | CN(c1ccc(OCC(=O)NCc2cccnc2)cc1)S(=O)(=O)c1ccc(Cl)cc1 | -4.28%
59 | COc1ccc(NC(=S)N(CCCN2CCN(C)CC2)Cc2cccs2)cc1 | -14%
